Source: PubChem BioAssay AID1259343 (VanderVen Lab, College of Veterinary Medicine, Cornell …, 2017)
The campaign covered roughly 6,200 compounds. About 2,900 (47%) were called active. No stated cut-off is given here; in the data, active means inhibition above about 50%; inactive means the rest. The set was probably picked from earlier hits. The list shows a part of the results.

Experiment: Mycobacterium tuberculosis growth inhibition, primary screen (AID 1259343)
Conditions: inhibition: at 10 µM, stronger effect = higher value; outcome: 10 uM

Row | SMILES | inhibition
1 | O=C(Nc1cccc(-c2cccc(Cl)c2)c1)C1CCN(C(=O)CCn2cnnn2)CC1 | 90.2% (active)
2 | Cc1ccc(CSc2nc(CC(=O)NCC(C)C)cs2)cc1 | 58.9% (active)
3 | CNC(=S)NN=C(C)c1ccc(Cl)s1 | 47.3% (inactive)
4 | O=c1c(Oc2ccc(Cl)cc2)coc2cc(O)ccc12 | 33.2% (inactive)
5 | Cc1cc(=O)[nH]c(-n2nc(C)cc2NC(=O)c2snnc2C)n1 | 99.6% (active)
6 | Cc1ccc(/C=C/c2nc3scc(CC(C)C)c3c(=O)[nH]2)s1 | -12.6% (inactive)
7 | O=C(C(Br)=CNc1ccc(Cl)c(Cl)c1)C(F)(F)F | 87% (active)
8 | c1ccc(CCNCCCOc2cccc3ccccc23)cc1 | 58% (active)
9 | Cn1cnc([N+](=O)[O-])c1Sc1ncnc2nc[nH]c12 | 56.7% (active)
10 | CC1CCc2c(sc3nc[nH]c(=S)c23)C1 (stereo unspecified) | 2.8% (inactive)
11 | COC(=O)C1CCC2C3CC=C4CC(O)CCC4(C)C3CCC12C (stereo unspecified) | 79.9% (active)
12 | O=C1C(=Cc2cc(Br)cs2)COc2ccccc21 | 63.5% (active)
13 | CCOC(=O)C1=C(O)CSC1=Nc1ccc(Cl)cc1 | 16.2% (inactive)
14 | CC/C=C(/C)C(=O)Nc1ccc(-n2nccn2)cc1 | 96.5% (active)
15 | Cc1ccc(NC(=O)N2CCN(CCCOC(c3ccc(Cl)cc3)c3ccc(Cl)cc3)CC2)cc1 | -2.85% (inactive)
16 | O=C(CCc1nc2ccccc2o1)N1CC=C(c2ccccc2)CC1 | 29.9% (inactive)
17 | CCNC(=O)CSc1nnc(-c2ccc(C)cc2)o1 | 93.8% (active)
18 | CNC(=S)Nc1ccc(N2CCOCC2)cc1 | 101% (active)
19 | CC(C)c1ccc(OP(N)(=O)Oc2ccccc2F)cc1 (stereo unspecified) | 12.2% (inactive)
20 | N#Cc1cccc(NC(=O)C2C3CC4CC(C3)CC2C4)c1 (stereo unspecified) | 28.5% (inactive)
21 | COc1ccc(Oc2ccc(C(=O)N[C@H]3CCCC[C@@H]3O)cc2)cc1 | 80.8% (active)
22 | O=S(=O)(Nc1ccc(Br)cn1)c1ccc(Cl)cc1 | 77.7% (active)
23 | CCOc1ccc2ccccc2c1C(=O)Nc1cc(C)nn1-c1nc(CC)cc(=O)[nH]1 | 101% (active)
24 | CC(=O)Oc1ccc2c(=O)c(Oc3ccc(F)cc3)c(C(F)(F)F)oc2c1 | 18.9% (inactive)
25 | O=c1ccc([N+](=O)[O-])ccc1Nc1ccccn1 | 82.3% (active)
26 | CCN1CCN(C(C)CNc2nc3ccccc3s2)CC1 (stereo unspecified) | -41.8% (inactive)

Row | SMILES | inhibition
27 | CN(CCOc1ccc(F)cc1)Cc1nc2cc(Cl)ccc2c(=O)[nH]1 | -0.34% (inactive)
28 | CSc1nsc(SCC2=NNC(=O)c3ccccc3O2)n1 | 101% (active)
29 | S=c1[nH]cc(-c2ccc(Cl)cc2)o1 | -9.85% (inactive)
30 | COc1cc(=C2C=c3ccccc3=N2)[nH]/c1=C\c1[nH]c(C)cc1C | -5.42% (inactive)
31 | CC(C)(C)c1cc2nc(C(=O)O)cc(-c3ccc(Cl)cc3)n2n1 | 83.5% (active)
32 | COc1ccc(CCNC(=O)c2cnc(C)cn2)cc1OC | 41.9% (inactive)
33 | CC(C)CC1=NN(C(=O)c2cccc(Br)c2)C(O)(C(F)(F)F)C1 (stereo unspecified) | 23% (inactive)
34 | N#CC(O[C@@H]1O[C@H](CO[C@@H]2O[C@H](CO)[C@@H](O)[C@H](O)[C@H]2O)[C@@H](O)[C@H](O)[C@H]1O)c1ccccc1 (stereo partly specified) | -0.91% (inactive)
35 | O=C(NC1CC1)c1c(NC(=O)C23CC4CC(CC(C4)C2)C3)sc2c1CCCC2 | 41.1% (inactive)
36 | C=CCN(c1ccccc1)S(=O)(=O)c1ccc(Br)cc1Cl | 27.3% (inactive)
37 | CCCCCCNC(=O)n1cc(F)c(=O)[nH]c1=O | 97% (active)
38 | CC(C)c1cc(C(=O)N2CCCC(N3CCN(c4cccc(C(F)(F)F)c4)CC3)C2)on1 (stereo unspecified) | 46.1% (inactive)
39 | O=C(CSc1nnc(Cc2cccs2)n1C1CC1)N1CCOC1=O | -19.6% (inactive)
40 | COc1cccc(-c2ccccc2NC(=O)C2CCN(CC(C)c3ccccc3)CC2)c1 (stereo unspecified) | 74.2% (active)
41 | FC(F)(F)c1cccc(CSc2ncnc3ccccc23)c1 | 38.1% (inactive)
42 | CNc1snc(C)c1C(=O)OCc1ccc(-n2cccn2)cc1 | 50.2% (active)
43 | CC(C)CCNC(=O)c1ncc(Cl)c(Cl)c1Cl | 81.3% (active)
44 | CN(Cc1ccc(Cl)s1)S(=O)(=O)c1ccc(Cl)cc1 | 73.6% (active)
45 | S=c1oc(-c2cccc(Cl)c2)nn1CN1CCC(c2nnc3ccccn23)CC1 | 22.7% (inactive)
46 | COC(=O)c1ccc(COc2ccc(C3C4=C(Nc5nnnn53)C(C(C)(C)C)CCC4)cc2)cc1 (stereo unspecified) | 88.6% (active)
47 | NC(=O)c1csc(CNc2ccc(F)cc2)c1 | 68.7% (active)
48 | Cn1cc(C(=O)Nc2cccc(C(F)(F)F)c2)c2[nH]c(=O)n(-c3ccc(F)cc3)c(=O)c21 | 24.6% (inactive)
49 | CN(CCC(O)c1ccccc1)C(=O)c1cc(COc2cccc3cnccc23)on1 (stereo unspecified) | 48.2% (inactive)
50 | COc1ccc(CC2CN(Cc3ccc(OC)c(F)c3)CCO2)cc1 (stereo unspecified) | 30.9% (inactive)
51 | O=S(=O)(Nc1cccc(C2OCC(COc3ccc(Cl)cc3)O2)c1)c1ccccc1 (stereo unspecified) | -0.13% (inactive)
52 | FC(F)(F)c1cccc(C(OCCN2CCN(Cc3ccco3)CC2)c2ccccc2)c1 (stereo unspecified) | -3.93% (inactive)

Row | SMILES | inhibition
53 | Cc1cccc(-c2ccc(NC(=O)C3CCN(Cc4nccs4)CC3)cc2)c1 | 37.9% (inactive)
54 | N[C@H]1CN[C@H](C(=O)N2CC(N3CCCCC3)C2)C1 | -19.7% (inactive)
55 | O=C(Nc1ccc(Cl)c(Cl)c1)Nc1ccc(I)cc1F | -10.8% (inactive)
56 | COC(=O)CSc1ncnc2c1nnn2-c1ccc(F)cc1 | 89.9% (active)
57 | O=C(Nc1ccccc1N1CCCC1)c1cc(C2CC2)on1 | 36.3% (inactive)
58 | COc1ccc(NC(=O)c2sc(=O)n(Cc3ccc(C)cc3)c2C)cc1OC | 41.4% (inactive)
59 | COc1cccc(C(C)N(C)Cc2nc(COc3ccccc3)no2)c1 (stereo unspecified) | 71.8% (active)
60 | CC1CCCN(S(=O)(=O)NCc2ccccc2Cl)C1 (stereo unspecified) | -12.8% (inactive)
61 | NCc1ccc(Oc2cccc(Cl)c2Cl)cc1 | 62.9% (active)
62 | CCOc1ccc(OCCCOc2ccc(Cl)cc2)cc1 | inactive
63 | Cc1ccc(S(=O)(=O)N(C)CCOc2ccccc2C)s1 | 55.1% (active)
64 | CC(=NNc1nc(C)cc(C)n1)c1cc2c(ccc3ccccc32)o1 | 16.4% (inactive)
65 | CCCC(C)NC(=O)Cn1cnc2cc(F)ccc2c1=O (stereo unspecified) | 86.9% (active)
66 | Cc1cc(CSc2nnc(-c3ccc(C(C)(C)C)cc3)o2)no1 | 85.8% (active)
67 | S=c1[nH]nc(CSc2nc3ccccc3s2)o1 | -31.5% (inactive)
68 | OCC1(CCOc2ccccc2)CCN(c2ncnc3sccc23)CC1 | 20.1% (inactive)
69 | Cc1nc(-c2cccs2)cc([C@H]2CN3CC[C@H]2C[C@@H]3CNC(=O)Nc2cccc(C(F)(F)F)c2)n1 | 53.2% (active)
70 | CCSc1nnc(SCc2cccc(OC)n2)s1 | 90.4% (active)
71 | CC(C)(C)c1ccc2c(c1)OCC(C(=O)Nc1nc(-c3ccncc3)cs1)O2 (stereo unspecified) | 84.6% (active)
72 | S=C(NCC1CCCO1)N1CCc2ccccc2C1 (stereo unspecified) | 19.9% (inactive)
73 | Cc1cc(=O)[nH]c(-n2nc(C)cc2NC(=O)c2ccc3ccccc3c2)n1 | 94.6% (active)
74 | CC(C)(C)c1ccc(C(O)c2ncc(-c3ccccc3)[nH]2)cc1 (stereo unspecified) | 13.8% (inactive)
75 | O=S(CCCOc1ccc(F)cc1)Cc1ccc(F)cc1Cl (stereo unspecified) | 89.6% (active)
76 | O=C(O)Cc1cc(-c2ccc3c(c2)OCCO3)on1 | 73.2% (active)
77 | FC(F)(F)c1nnc2n1Nc1nc3ccccc3nc1S2 | 100% (active)
78 | Cc1nn(CC(O)Cn2c(C)c(C)c3cccc(Cl)c32)c(C)c1Br (stereo unspecified) | 25.1% (inactive)

Row | SMILES | inhibition
79 | COC(=O)c1ccc(C(=O)NNc2nc3c(C)cccc3s2)cc1 | 99.7% (active)
80 | OC(COc1ccc(Cl)cc1)CSc1ccc(Br)cc1 (stereo unspecified) | -20.4% (inactive)
81 | C(=NNc1ccc2ccccc2n1)c1ccc2c(c1)OCCO2 | 27.8% (inactive)
82 | CC(C)NC(=O)CCC1CCCCC1 | 103% (active)
83 | O=c1[nH]c(CN2CCN(c3cc(=O)n4ccccc4n3)CC2)nc2ccccc12 | 68.5% (active)
84 | CCOc1ccc(NC(=O)N2CCC(Cc3ccc4c(c3)OCO4)CC2)cc1 | 64% (active)
85 | Cc1ccc(C=NNC(=S)NCCCN2CCOCC2)s1 | 102% (active)
86 | O=C(NCc1ccccn1)Nc1cc(F)c(N2CCCC2)c(F)c1 | 38.7% (inactive)
87 | CC1=C(C#N)C(C(F)(F)F)(C(F)(F)F)N=C(C2CCCCC2)N1 | 11.3% (inactive)
88 | COc1ccc(OCCOc2ccc(Cl)c(C)c2)cc1 | 80.7% (active)
89 | Cc1cc(C)cc(C(=O)C=C2NC(=O)CS2)c1 | -74.8% (inactive)
90 | Cc1cc(Cl)cc(C)c1OCC(=O)NNc1ccc(F)cc1 | 96.3% (active)
91 | CCc1ccc(Nc2nnc(SCC(=O)NC3CCCC3)s2)cc1 | 100% (active)
92 | O=c1[nH]c2cc(Cl)ccc2c(O)c1-c1ccc(Oc2ccccc2)cc1 | 17.5% (inactive)
93 | CC(Oc1ccccc1)C(=O)Nn1cnc2c(cnn2-c2ccc(F)cc2)c1=O (stereo unspecified) | 70.4% (active)
94 | S=C(NCC1CCCCC1)Nc1ccccc1Cl | 89.6% (active)
95 | CC1(C)C(=O)C=C[C@@]2(C)C1C[C@@H](O)[C@]1(C)C2CC[C@@]2(C)[C@H](c3ccoc3)OC(=O)[C@H]3O[C@]321 (stereo partly specified) | 67% (active)
96 | CC(C(=O)NCc1cccs1)S(=O)(=O)c1ccc(C(F)(F)F)cn1 (stereo unspecified) | 14.3% (inactive)
97 | C=CCN1C(=O)C(=O)N(CC2CCCCC2)C1=O | 43.2% (inactive)
98 | c1ccc(Sc2c(-c3ccccc3)nc3sccn23)cc1 | 34.5% (inactive)
99 | Cc1cc(N2CCCCC2)nc(Nc2ccc(NS(=O)(=O)c3ccc4nc(C)sc4c3)cc2)n1 | 25.5% (inactive)
100 | COCCn1c(SCCc2ccccc2)nc2cc(Cl)ccc2c1=O | 15.5% (inactive)
101 | CCOC(=O)c1c(C)[nH]c(N=Nc2ccc3c(c2)OCO3)c1C | 104% (active)
